Screening results deposited in PubChem BioAssay by The Scripps Research Institute Molecular Screening Center.
TEAD-YAP block: TEAD-YAP interaction inhibition; HEK-TIYL cells, TEAD-Gal4/YAP UAS-luciferase luminescence; inhibition, % at 9.12 µM; 1.4% of 640,000 active; AID 1259422; in the data active means inhibition above about 32%
GPR151 activ: human GPR151 activation; Q8TDV0; PathHunter beta-arrestin GPR151 cells, luminescence; activation, % at 11.2 µM; 1% of 650,000 active; in the data active means activation above about 4.9%
MITF inh: human MITF inhibition, primary screen | AlphaScreen MITF homodimerization, bead proximity signal | inhibition, % at 2.6 µM | 0.91% of 650,000 active; in the data active means inhibition above about 50%
Target sequence (O75030 whole entry, looked up): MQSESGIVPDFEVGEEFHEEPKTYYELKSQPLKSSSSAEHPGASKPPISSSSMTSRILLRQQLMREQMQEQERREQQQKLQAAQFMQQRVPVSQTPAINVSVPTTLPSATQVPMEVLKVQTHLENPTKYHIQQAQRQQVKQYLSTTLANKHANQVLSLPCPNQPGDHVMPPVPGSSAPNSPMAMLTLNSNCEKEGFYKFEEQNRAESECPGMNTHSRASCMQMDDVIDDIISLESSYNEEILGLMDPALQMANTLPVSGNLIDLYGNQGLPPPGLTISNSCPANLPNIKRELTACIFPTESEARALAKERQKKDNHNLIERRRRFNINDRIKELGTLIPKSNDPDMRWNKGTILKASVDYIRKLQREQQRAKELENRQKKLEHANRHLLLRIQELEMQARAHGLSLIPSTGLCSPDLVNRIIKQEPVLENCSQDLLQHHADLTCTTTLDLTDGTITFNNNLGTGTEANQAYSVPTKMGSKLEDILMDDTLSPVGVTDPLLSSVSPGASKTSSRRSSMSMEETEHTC
FBW7 activator: human FBW7 E3 ligase activation, primary screen | AlphaScreen FBW7–phospho-cyclin E peptide binding, activator screen | normalized activity (activation), % at 26.1 µM | 0.13% of 650,000 active | AID 1259310; in the data active means normalized activity above about 1.9%;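 further: purified mutant Fbw7 with reduced substrate affinity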
Large screens that a line does not name were inactive. The list is not random: actives were taken first. Their share in the collection is about 3.4%.

COc1cc2nc(Oc3ccccc3)nc(Nc3ccc(N4CCOCC4)cc3)c2cc1OC	TEAD-YAP block 42
CCOc1ccccc1/C=N/OCc1ccc([N+](=O)[O-])cc1	none
COc1ccc(-c2nnc(SCC(=O)NCc3cccs3)nc2-c2ccc(OC)c(OC)c2)cc1OC	TEAD-YAP block 56
COc1cc(S(=O)(=O)NC(C)c2ccccc2)c(OC)cc1Cl (centres undefined)	none
COc1ccc(C)cc1Nc1nc(-c2ccc(C)cc2)nc2ccccc12	none
Cc1ccccc1NC(=O)/C=C/c1cccc([N+](=O)[O-])c1	none
CNC(=O)c1cc(F)ccc1Nc1cc(Nc2ccc(NC(C)=O)cc2)ncc1C(F)(F)F	TEAD-YAP block 38
O=c1c2ccccc2cnn1-c1ccc(Cl)c(Cl)c1	none
CN=c1scc(-c2ccccc2)n1/N=C/c1ccsc1	TEAD-YAP block 99
CCn1nnnc1-c1ccc(OC)c(S(=O)(=O)Nc2ccc(I)cc2)c1	none
Nc1cccc2c1C(=O)N(C(=O)Cc1coc3ccc4ccccc4c13)C2=O	none
COC(=O)c1ccc(Nc2c3c(nc4ccccc24)CCC3)cc1	TEAD-YAP block 45.5
Nc1ccc(NC(=O)CN2CCCCC2)cc1	FBW7 activator 2.0
COc1ccc(C(=O)N2CCN(c3ccc([N+](=O)[O-])c(NCCc4ccc(OC)c(OC)c4)c3)CC2)cc1Cl	TEAD-YAP block 59
CC(=O)CSc1nc(C2CC2)cc(C(F)(F)F)c1C#N	FBW7 activator 2.7
Cc1oc2c(c1C(=O)O)C(=O)c1ccccc1C2=O	none
COc1c(-c2cnn(C)c2)ccc2cnc(Nc3ccc(-n4cnc(N5CCOCC5)n4)cc3)nc12	TEAD-YAP block 81
c1cc(Nc2nc3ncnc(Nc4ccc(N5CCOCC5)cc4)c3[nH]2)ccn1	TEAD-YAP block 43.3
O=C(Nc1noc2ccccc12)c1c(F)cccc1F	TEAD-YAP block 57
CC(=O)c1cccc(NC(=O)c2ccc(C(=O)O)cc2C(=O)O)c1	none
Nc1ccc2oc(-c3ccc(O)cc3)nc2c1	TEAD-YAP block 89
NC(=O)NN1C(=O)/C(=C/c2ccco2)SC1=S	MITF inh 68.7
Cc1ccccc1Sc1ccc(C(=O)O)cc1[N+](=O)[O-]	none
O=C(/C=C/c1ccc(Br)cc1)Nc1ccncc1	none
Cc1ccc(NC(=O)c2ccc([N+](=O)[O-])cc2Cl)c(C)c1	none
O=C(Cn1nnnc1CN1CCCCCC1)N1CCN(Cc2ccc3c(c2)OCO3)CC1	none
NC(=O)c1ccc(NC(=O)COC(=O)COc2ccc(Cl)cc2)cc1	none
COc1ccc(C(=O)CCC(=O)Nc2cccc(C)c2)cc1	none
COc1ccc(C)cc1NC(=O)NCc1cc(C)n(C)n1	TEAD-YAP block 35
Cc1ccc(Cn2ccn(-c3cccc(Cl)c3)c(=O)c2=O)cc1	none
Cc1ccc(CN2CCN(/N=C/c3ccc(O)c(O)c3)CC2)cc1	MITF inh 55
CCN(CC)S(=O)(=O)c1ccc(C(=O)NCc2n[nH]c(=S)n2-c2cccc(Cl)c2)cc1	none
Brc1ccc2ncnc(NCc3ccccc3)c2c1	TEAD-YAP block 60
CCOC(=O)C1=C(C)NC(SCC(N)=O)=C(C#N)C1c1cccc([N+](=O)[O-])c1 (centres undefined)	TEAD-YAP block 49
Cc1ccccc1NC(=O)Cn1nnc(-c2ccccc2C)n1	none
CN(C)CCNC(=O)c1cccn2c(=O)c3cc4ccccc4cc3nc12	TEAD-YAP block 71
Cc1cc(C(=O)COC(=O)c2cccc(NS(C)(=O)=O)c2)c(C)n1CC1CCCO1 (centres undefined)	TEAD-YAP block 57.8
CC(=O)NCCC(=O)NCCc1ccc(S(N)(=O)=O)cc1	none
COc1ccccc1NC(=O)c1ccc(SCC(=O)NCc2ccccc2)c([N+](=O)[O-])c1	none
CCCCNC(=O)c1cc(-c2cccc(O)c2)on1	TEAD-YAP block 36
Cc1cc(NCCCN2CCCC2=O)nc(Nc2ccnn2C)n1	none
CC(C)CNc1ncnc2ccc(Br)cc12	TEAD-YAP block 42
COc1ccc(CCNC(=O)CSc2nc3cc4c(cc3c(=O)n2Cc2ccco2)OCO4)cc1OC	none
COc1ccc(-c2cnc3ccc(NCc4ccc5c(c4)OCO5)nn23)cc1	TEAD-YAP block 36
Cc1ccc(C2=NN(C(=O)c3ccncc3)C(c3ccccc3F)C2)cc1 (centres undefined)	TEAD-YAP block 47
O=C(O)[C@@H]1Cc2c([nH]c3ccccc23)[C@@H](c2ccccc2)N1	none (no result: TEAD-YAP block)
O=C(Cc1ccc(Br)cc1)Nc1ccncc1	TEAD-YAP block 50.5
Cc1ccc(C)c(OCC(=O)Nc2ccccc2C(N)=O)c1C	TEAD-YAP block 48.3
CCOc1cc(/C=C2/C(=O)ON=C2C)ccc1O	none
COC(=O)Oc1c(Br)c(C)c2oc(=O)sc2c1Br	none
CCc1ccc(S(=O)(=O)Nc2cc3c(C(C)=O)c(C)oc3c3ccccc23)cc1	TEAD-YAP block 56
COc1ccc(C2=NN(C(=O)c3cc(OC)c(OC)c(OC)c3)C(c3ccccc3F)C2)cc1OC (centres undefined)	TEAD-YAP block 42
O=C(N/N=C\c1ccc(O)cc1)c1ccccn1	TEAD-YAP block 42.1
Clc1ccc(CSc2nn3cnnc3s2)cc1	TEAD-YAP block 53.4
O=C(NNC(=S)Nc1ccccc1C(F)(F)F)c1ccc(Br)o1	none
CC(C(=O)N/N=C/c1ccccc1O)n1nnc2ccccc21 (centres undefined)	none
O=C1CCCN1CCCNc1nc(N2CCN(c3ccccn3)CC2)nc2c1ncn2-c1ccsc1	TEAD-YAP block 58.2
Cc1ncn(-c2ccc(Nc3ncc4cccc(-c5nccs5)c4n3)cc2)n1	TEAD-YAP block 56.0
CC(Oc1ccc(Br)cc1Cl)C(=O)Nc1ccncc1 (centres undefined)	TEAD-YAP block 47.6
COc1ccc(CSc2n[nH]c(C)n2)cc1Br	TEAD-YAP block 34
NC(=O)c1ccccc1Nc1cc(Oc2ccc(N3CCNCC3)cc2)ncc1C(F)(F)F	none
COc1cc(C(=O)NN=C(C2CC2)C2CC2)cc(OC)c1OC	TEAD-YAP block 59
Cc1ccc(C(=O)NC(C)Cc2cccs2)c(C)c1 (centres undefined)	TEAD-YAP block 88
Cc1cc(NCCc2ccc(O)cc2)nc(Nc2ccc(N3CCOCC3)cc2)n1	TEAD-YAP block 62.4
O=C(COc1ccccc1Cl)Nc1cc([N+](=O)[O-])ccc1O	TEAD-YAP block 69.3
CCC1(C)Cc2c(sc3nc(SCC(=O)O)[nH]c(=O)c23)CO1 (centres undefined)	none
Cc1cccc(NC(=O)CSc2nc3c(c(=O)n2C)SCC3)c1C	TEAD-YAP block 37
COc1ccc(S(=O)(=O)NC(CC(=O)NCCC2=CCCCC2)C(C)C)cc1 (centres undefined)	none
C=CCn1c(SCc2ccc(C)cc2)nc2cc(C(=O)NCc3ccco3)ccc2c1=O	none
CC(=O)O[C@H]1C(=O)[C@@]2(C)[C@H]([C@H](OC(=O)c3ccccc3)[C@]3(O)C[C@H](OC(=O)[C@H](O)[C@@H](NC(=O)c4ccccc4)c4ccccc4)C(C)=C1C3(C)C)[C@]1(OC(C)=O)CO[C@@H]1C[C@@H]2O	TEAD-YAP block 64
Cc1ccc2c(c1)C(C)CC(C)(C)N2C(=O)CSc1ncccn1 (centres undefined)	none
